# Test results reported in PubChem BioAssay (NCATS).
# A number with no mark means an inactive call. Results filed as inconclusive are left out. Where a call stands in place of a potency, no number is given. Activity calls are given as the source filed them. Unless noted, calls follow the shape of the dose curve; as a rule, active = well fitted curve in the direction sought with a large enough effect; inconclusive = small, poorly fitted or top-dose-only effect, or another doubt; inactive = no such curve, though single readings can be large; an effect the other way counts as inactive or inconclusive.
# Legend:
# [1] = qHTS for differential inhibitors of proliferation of Plasmodium falciparum line D10 (AID 1877);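 also: parasites grown with compound for 72 h before DNA staining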
# [2] = target: Thyrotropin-releasing hormone receptor (Homo sapiens) (UniProt P34981); test: qHTS for Small Molecule Agonists and Allosteric Enhancers of Human TRH Receptor: Validation Screen for Agonists (AID 493127;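 active = calcium activation more than 3 SD above the typical response in the agonist read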;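 also: intracellular calcium rise by fluo-8 fluorescence before TRH EC20 addition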); details: TRH receptor agonist cell assay; at 2 µM; hits give high values
# How it was run: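 Cells 2000/well, 10% FCS, 18 h 33.5C/5% CO2 → fluo-8 Ca dye, RT 30 min–1.5 h → FDSS baseline 10 × 1 s → compound added → 230 cycles (1 s/cycle) agonist mode. TRH controls.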
# [3] = AP1 Signaling Pathway (AID 357; active = well fitted curve in either direction with a large enough effect, not every such curve was filed as active;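 also: ME-180 reporter cells stimulated with EGF at its EC50 level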); details: ME-180 AP-1-bla reporter, EGF-induced, beta-lactamase ratio, 5 h; at 7.69 µM (top of the series) unless noted
# How it was run: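 Cells are seeded overnight, exposed to compound titrations and an EC50 level of EGF for 5 hours at 37 °C, then loaded with CCF4 dye for 2.5 hours. Beta-lactamase activity under the AP-1 element is read as a blue/green ratio.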
# [4] = Stat Signaling Pathway (AID 446; active = well fitted curve in either direction with a large enough effect, not every such curve was filed as active;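 also: ME-180 cervical cancer cells given 40 pM IL-6 alongside compound; SIE-controlled beta-lactamase reporter measured as 460/530 nm FRET emission ratio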); details: ME-180 SIE beta-lactamase reporter, IL-6 stimulated, 5 h; at 7.69 µM (top of the series) unless noted
# How it was run: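 Reporter line: ME-180 cervical carcinoma, SIE-beta-lactamase. Treatment: compound with 40 pM IL-6, 5 hrs, 37 C, in low-serum OPTI-MEM with 10 mM HEPES pH 7.3. Detection: 460/530 nm fluorescence.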
# [5] = target: Guanine nucleotide-binding protein G(i) subunit alpha-1 (Homo sapiens) (UniProt P63096); test: qHTS Assay for Inhibitors of RGS12 GoLoco Motif Activity (Green Fluorophore) (AID 879);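 also: negative values mean loss of peptide binding seen as reduced polarization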
# How it was run: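 Fluorescence polarization assay: 50 nM Gαi1 with 10 nM FITC-labeled RGS12 GoLoco peptide in 10 mM Tris pH 7.5, 150 mM NaCl, 0.1 mM GDP, 0.05% NP40, 10 min at room temperature with compound.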
# [6] = target: Pyruvate kinase (Leishmania mexicana) (UniProt Q27686); test: qHTS Validation Assay for Inhibitors of Leishmania Mexicana Pyruvate Kinase (AID 945)
# How it was run: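 Eight-point qHTS titrations; enzyme 0.2 nM LmPYK (E451W mutant); substrates 0.5 mM PEP, 0.1 mM ADP; 7 mM MgCl2; 1 h room temperature; PKLight luminescence normalized to neutral control.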
# [7] = target: Pyruvate kinase PKM (Homo sapiens) (UniProt P14618); test: qHTS Assay for Activators of Human Muscle Pyruvate Kinase (AID 954; active = well fitted curve in the direction sought with a large enough effect, not every such curve was filed as active)
# How it was run: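 Human PKM2 activity is measured as ATP generation, detected by luciferase-coupled luminescence. The enzyme (0.1 nM) acts on 0.5 mM PEP and 0.1 mM ADP for 1 h at ambient temperature; data are normalized to uninhibited and full-inhibition wells.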
# [8] = target: alpha-glucosidase (Oryza sativa, rice) (UniProt Q653V4); test: Counterscreen for Glucocerebrosidase Inhibitors: qHTS Assay for Rice alpha-Glucosidase at pH 5.0 (AID 997)
# How it was run: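 Rice alpha-glucosidase (4 nM final) with 400 uM 4-methylumbelliferyl-alpha-D-glucopyranoside in citrate buffer pH 5.0, 20 min at room temperature, stopped at pH 10; fluorescence 365/440 nm, compounds 0.7 nM–77 uM, AC50 from Hill fits.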
# [9] = qHTS for differential inhibitors of proliferation of Plasmodium falciparum line 7G8 (AID 1815);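 also: parasite growth measured after three days of incubation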
# [10] = qHTS for differential inhibitors of proliferation of Plasmodium falciparum line GB4 (AID 1816); details: Potency: Plasmodium falciparum GB4 proliferation inhibition;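 also: parasite growth measured after 72 h incubation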
# [11] = qHTS for differential inhibitors of proliferation of Plasmodium falciparum line 3D7 (AID 1876); also: potency is read from the fitted curve at half-maximal effect;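 as to activity, negative = inhibition: parasite growth measured after three days of culture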
# [12] = qHTS for differential inhibitors of proliferation of Plasmodium falciparum line Dd2 (AID 1882); details: Potency: Plasmodium falciparum Dd2 proliferation inhibition; also: nearly all actives have a fitted effect of over 65% in size
# How it was run: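 Dd2-infected erythrocytes (0.3% parasitemia, 2.5% hematocrit final) incubated with compound 72 h at 37 C, 5% CO2; lysed with saponin/Triton buffer containing SYBR Green I, incubated overnight in the dark, then read by fluorescence (485/535 nm). Normalized to 0.29 uM artemisinin and DMSO.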
# [13] = qHTS for differential inhibitors of proliferation of Plasmodium falciparum line W2 (AID 1883); details: Potency: Plasmodium falciparum W2 proliferation inhibition;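 also: parasites grown with compound for 72 h before lysis and staining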; also: potency is read from the fitted curve at half-maximal effect
# [14] = qHTS for differential inhibitors of proliferation of Plasmodium falciparum line HB3 (AID 1886); details: Potency: Plasmodium falciparum HB3 proliferation inhibition;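 also: parasites grown with compound for 72 h before SYBR Green readout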
# [15] = qHTS Assay for Modulators of Human Peripheral Myelin Protein 22 (PMP22) Expression/Activity (AID 1967; active = well fitted curve in the direction sought with a large enough effect in the signal ratio; the % refers to the signal ratio)
# How it was run: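 Luminescence ratio of Pmp22 promoter-driven green luciferase to EF-alpha-driven red luciferase, in engineered mouse MSC80 Schwann cells, served as read-out. Compounds were incubated 24h; untreated cells defined 0% Activity; curves were classified by r2, magnitude and activity.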
# [16] = target: Voltage-gated inwardly rectifying potassium channel KCNH2 (Homo sapiens) (UniProt Q12809); test: qHTS Assay for Small Molecule Inhibitors of the Human hERG Channel Activity (AID 588834);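 also: top concentration of the series differs between compounds; lower thallium flux fluorescence means stronger hERG block; nearly all actives have a fitted effect of over 50% in size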
# How it was run: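 hERG-BacMam U2OS, 2000 cells/well; 0.7X FluxOR loading 1 hr RT dark; cpd ~10 min 37 °C; stim buffer; FDSS fluorescence 2 min @ 1 s; AC50 Hill fit.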
# [17] = target: M-phase phosphoprotein 8 (Homo sapiens) (UniProt Q99549); test: qHTS Validation Assay for Inhibitors for MPP8 Chromodomain Interactions with Methylated Histone Tails (AID 488949);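 also: 50 nM MPP8 with 50 nM peptide preformed then compounds added for 30 min; AlphaScreen signal from MPP8 chromodomain bound to biotinylated H3K9me3 peptide; top concentration of the series differs between compounds; nearly all actives have a fitted effect of over 55% in size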
# How it was run: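 50 nM MPP8 + 50 nM b-H3K9me3 peptide, PBS pH 7.4/0.01% Tween-20, 30 min RT; + cpd 30 min RT; + AlphaScreen donor/Ni-chelate acceptor beads 10 ug/mL final, 30 min dark; luminescence read.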
# [18] = target: Ubiquitin carboxyl-terminal hydrolase 1 (Homo sapiens) (UniProt O94782); test: Inhibitors of USP1/UAF1: Pilot qHTS (AID 504865);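 also: rhodamine fluorescence freed from ubiquitin-rhodamine substrate followed over time; top concentration of the series differs between compounds; nearly all actives have a fitted effect of over 35% in size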
# How it was run: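 In 50mM HEPES pH 7.8 containing 0.5mM EDTA, 1mM TCEP, 0.1 mg/ml BSA and 0.01% Tween-20, 1nM USP1/UAF1 is exposed to compound for 15 min, then Ub-Rho (150nM final) is added and fluorescence is read over time.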
# [19] = qHTS profiling for inhibitors of Plasmodium falciparum proliferation (AID 504749); also: nearly all actives have a fitted effect of over 60% in size; details: P. falciparum in erythrocytes, SYBR Green DNA, 72 h, at 28.7 µM (top of the series)
# How it was run: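 P. falciparum-infected erythrocytes (0.3% parasitemia, 2.5% hematocrit) incubated with compound 72 h at 37 C, 5% CO2. Parasite DNA detected by SYBR Green after lysis, overnight at room temperature; normalised to 0.29 uM artemisinin and DMSO.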
# [20] = target: RecQ-like DNA helicase BLM (Homo sapiens) (UniProt P54132); test: qHTS Validation Assay for Inhibitors of Bloom's syndrome helicase (BLM) (AID 2364)
# How it was run: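 50 nM BLM preincubated 15 min at room temperature with compound in pH 8.0 Tris buffer containing 2.5 ug/ml poly(dI-dC); started with 200 nM TAMRA/BHQ-2 forked duplex and 2 mM ATP (final). Unwinding read as TAMRA fluorescence increase, two reads 2 h apart.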
# RecQ-like DNA helicase BLM (Homo sapiens), sequence (P54132 whole entry, looked up): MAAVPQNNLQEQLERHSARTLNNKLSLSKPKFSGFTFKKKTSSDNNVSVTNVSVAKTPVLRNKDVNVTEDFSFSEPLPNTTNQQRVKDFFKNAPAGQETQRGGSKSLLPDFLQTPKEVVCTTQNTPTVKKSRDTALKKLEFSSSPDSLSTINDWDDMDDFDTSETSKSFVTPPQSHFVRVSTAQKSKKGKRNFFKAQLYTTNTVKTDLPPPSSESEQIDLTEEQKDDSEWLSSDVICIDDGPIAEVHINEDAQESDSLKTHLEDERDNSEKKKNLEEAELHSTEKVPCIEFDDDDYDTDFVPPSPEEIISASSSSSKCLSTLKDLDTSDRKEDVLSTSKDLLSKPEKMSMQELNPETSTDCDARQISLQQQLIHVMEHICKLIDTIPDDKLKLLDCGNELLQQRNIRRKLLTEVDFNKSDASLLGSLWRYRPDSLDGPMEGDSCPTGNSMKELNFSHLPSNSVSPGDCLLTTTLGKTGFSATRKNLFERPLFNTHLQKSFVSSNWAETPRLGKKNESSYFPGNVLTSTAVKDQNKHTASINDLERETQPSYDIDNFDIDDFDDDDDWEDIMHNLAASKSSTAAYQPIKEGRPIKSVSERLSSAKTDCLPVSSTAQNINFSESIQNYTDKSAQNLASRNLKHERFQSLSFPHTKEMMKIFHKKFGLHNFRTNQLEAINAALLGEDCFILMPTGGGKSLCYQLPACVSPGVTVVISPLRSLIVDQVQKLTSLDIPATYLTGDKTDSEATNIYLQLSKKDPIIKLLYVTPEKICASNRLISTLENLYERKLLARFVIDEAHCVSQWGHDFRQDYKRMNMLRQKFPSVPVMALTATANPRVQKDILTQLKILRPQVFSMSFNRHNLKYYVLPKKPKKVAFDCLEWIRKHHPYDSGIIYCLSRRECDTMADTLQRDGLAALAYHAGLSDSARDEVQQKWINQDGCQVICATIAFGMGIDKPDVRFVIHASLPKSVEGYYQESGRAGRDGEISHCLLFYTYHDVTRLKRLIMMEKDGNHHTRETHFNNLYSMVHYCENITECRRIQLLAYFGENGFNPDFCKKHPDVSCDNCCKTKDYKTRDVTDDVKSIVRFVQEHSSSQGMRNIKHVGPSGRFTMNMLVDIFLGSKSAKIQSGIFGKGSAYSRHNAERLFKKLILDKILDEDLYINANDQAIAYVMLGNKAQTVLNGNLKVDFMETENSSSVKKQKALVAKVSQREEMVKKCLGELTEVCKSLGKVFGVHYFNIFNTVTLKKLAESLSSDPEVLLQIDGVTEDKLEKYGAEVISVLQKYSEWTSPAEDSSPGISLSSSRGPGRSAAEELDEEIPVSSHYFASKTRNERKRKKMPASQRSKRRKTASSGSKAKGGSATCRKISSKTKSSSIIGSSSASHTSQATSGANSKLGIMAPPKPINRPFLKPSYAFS
# Voltage-gated inwardly rectifying potassium channel KCNH2 (Homo sapiens), sequence (Q12809 whole entry, looked up): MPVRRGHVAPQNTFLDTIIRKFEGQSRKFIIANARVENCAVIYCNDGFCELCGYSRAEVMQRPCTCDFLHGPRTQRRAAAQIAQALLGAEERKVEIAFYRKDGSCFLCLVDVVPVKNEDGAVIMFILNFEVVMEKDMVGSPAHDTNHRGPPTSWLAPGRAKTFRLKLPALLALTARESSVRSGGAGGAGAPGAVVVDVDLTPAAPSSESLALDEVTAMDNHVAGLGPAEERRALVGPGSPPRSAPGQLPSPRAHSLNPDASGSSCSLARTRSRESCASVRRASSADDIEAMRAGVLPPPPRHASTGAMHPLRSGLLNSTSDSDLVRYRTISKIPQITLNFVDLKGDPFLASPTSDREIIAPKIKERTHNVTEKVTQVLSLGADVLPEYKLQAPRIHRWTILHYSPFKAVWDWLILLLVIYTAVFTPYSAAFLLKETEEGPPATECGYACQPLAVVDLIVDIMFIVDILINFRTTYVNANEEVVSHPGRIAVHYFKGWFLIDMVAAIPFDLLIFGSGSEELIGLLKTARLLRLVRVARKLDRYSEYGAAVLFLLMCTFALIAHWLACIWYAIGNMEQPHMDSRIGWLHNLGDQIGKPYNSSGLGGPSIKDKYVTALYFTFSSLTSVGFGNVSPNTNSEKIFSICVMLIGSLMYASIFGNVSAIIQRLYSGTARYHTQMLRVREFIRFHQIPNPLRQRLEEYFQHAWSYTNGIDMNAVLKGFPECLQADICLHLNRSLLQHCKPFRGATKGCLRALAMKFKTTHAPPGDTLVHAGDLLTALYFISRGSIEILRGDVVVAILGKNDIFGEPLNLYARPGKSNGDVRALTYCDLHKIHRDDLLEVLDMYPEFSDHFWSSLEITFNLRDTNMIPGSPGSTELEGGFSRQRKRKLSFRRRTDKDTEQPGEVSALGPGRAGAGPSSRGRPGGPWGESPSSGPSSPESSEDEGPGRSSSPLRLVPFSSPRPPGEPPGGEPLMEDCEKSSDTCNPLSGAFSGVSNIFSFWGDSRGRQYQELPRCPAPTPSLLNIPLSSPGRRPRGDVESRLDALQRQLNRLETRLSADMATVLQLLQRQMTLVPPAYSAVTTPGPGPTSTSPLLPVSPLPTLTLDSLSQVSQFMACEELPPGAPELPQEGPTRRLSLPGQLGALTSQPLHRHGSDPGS
# Thyrotropin-releasing hormone receptor (Homo sapiens), sequence (P34981 whole entry, looked up): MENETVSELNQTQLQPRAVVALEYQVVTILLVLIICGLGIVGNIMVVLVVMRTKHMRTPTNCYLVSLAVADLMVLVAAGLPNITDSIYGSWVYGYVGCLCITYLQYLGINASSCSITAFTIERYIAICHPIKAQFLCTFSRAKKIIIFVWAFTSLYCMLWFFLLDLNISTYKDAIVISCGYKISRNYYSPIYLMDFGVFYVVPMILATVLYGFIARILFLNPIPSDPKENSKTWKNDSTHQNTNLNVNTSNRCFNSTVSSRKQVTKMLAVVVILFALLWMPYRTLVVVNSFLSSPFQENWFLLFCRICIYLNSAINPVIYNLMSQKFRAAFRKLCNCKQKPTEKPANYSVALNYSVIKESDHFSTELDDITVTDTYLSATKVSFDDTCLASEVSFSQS
# M-phase phosphoprotein 8 (Homo sapiens), sequence (Q99549 whole entry, looked up): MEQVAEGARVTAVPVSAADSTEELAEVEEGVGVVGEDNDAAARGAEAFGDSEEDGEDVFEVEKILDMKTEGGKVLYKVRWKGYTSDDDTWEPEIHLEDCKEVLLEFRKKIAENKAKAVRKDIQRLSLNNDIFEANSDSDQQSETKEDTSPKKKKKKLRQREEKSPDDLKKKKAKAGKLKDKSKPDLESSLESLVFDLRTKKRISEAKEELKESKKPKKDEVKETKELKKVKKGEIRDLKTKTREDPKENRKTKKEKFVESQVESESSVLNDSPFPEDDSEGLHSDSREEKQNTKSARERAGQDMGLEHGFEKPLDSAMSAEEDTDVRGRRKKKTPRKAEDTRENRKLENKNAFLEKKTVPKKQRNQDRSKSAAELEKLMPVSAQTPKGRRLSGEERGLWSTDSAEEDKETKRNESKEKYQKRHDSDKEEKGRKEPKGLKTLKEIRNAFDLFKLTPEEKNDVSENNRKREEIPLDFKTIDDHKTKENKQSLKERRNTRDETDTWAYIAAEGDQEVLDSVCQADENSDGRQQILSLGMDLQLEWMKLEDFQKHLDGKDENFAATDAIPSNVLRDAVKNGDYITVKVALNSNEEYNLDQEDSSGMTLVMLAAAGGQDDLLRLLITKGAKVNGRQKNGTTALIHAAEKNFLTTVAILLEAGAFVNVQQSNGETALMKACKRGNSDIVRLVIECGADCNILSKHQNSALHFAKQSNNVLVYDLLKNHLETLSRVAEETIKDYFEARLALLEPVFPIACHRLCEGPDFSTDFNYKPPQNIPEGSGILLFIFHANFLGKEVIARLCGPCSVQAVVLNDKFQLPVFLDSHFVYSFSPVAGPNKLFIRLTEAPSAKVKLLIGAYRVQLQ
# Ubiquitin carboxyl-terminal hydrolase 1 (Homo sapiens), sequence (O94782 whole entry, looked up): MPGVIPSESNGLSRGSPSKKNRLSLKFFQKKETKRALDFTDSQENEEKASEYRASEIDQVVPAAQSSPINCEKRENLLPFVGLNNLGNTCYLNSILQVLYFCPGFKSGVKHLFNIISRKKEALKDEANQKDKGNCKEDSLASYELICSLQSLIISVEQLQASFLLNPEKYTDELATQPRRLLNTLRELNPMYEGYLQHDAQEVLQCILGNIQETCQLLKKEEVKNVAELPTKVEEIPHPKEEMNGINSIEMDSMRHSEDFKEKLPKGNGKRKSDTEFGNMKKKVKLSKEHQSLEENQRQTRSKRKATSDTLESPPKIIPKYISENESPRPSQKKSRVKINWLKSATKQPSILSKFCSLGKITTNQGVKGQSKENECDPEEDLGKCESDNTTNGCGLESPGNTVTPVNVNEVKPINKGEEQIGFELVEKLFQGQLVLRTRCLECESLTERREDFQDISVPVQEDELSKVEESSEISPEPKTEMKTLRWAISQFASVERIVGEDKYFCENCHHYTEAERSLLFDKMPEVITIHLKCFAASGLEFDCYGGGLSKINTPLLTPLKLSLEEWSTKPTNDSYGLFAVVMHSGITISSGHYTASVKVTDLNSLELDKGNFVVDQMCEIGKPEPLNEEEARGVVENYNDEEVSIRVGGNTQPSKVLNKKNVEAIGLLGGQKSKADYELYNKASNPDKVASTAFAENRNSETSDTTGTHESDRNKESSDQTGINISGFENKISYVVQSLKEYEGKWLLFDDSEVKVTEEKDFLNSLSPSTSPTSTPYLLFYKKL
# Guanine nucleotide-binding protein G(i) subunit alpha-1 (Homo sapiens), sequence (P63096 whole entry, looked up): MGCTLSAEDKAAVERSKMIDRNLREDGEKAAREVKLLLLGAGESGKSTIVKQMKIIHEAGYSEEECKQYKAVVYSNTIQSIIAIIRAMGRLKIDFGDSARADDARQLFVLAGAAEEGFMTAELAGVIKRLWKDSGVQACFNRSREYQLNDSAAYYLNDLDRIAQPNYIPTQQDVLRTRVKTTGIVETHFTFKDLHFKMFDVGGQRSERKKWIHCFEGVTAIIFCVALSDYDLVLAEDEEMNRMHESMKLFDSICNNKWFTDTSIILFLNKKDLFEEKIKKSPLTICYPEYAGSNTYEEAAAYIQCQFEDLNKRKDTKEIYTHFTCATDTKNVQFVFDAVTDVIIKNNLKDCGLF
smiles,measurement,setting,value
Nc1nc(SCc2ccc([N+](=O)[O-])cc2)c2ncn([C@@H]3O[C@H](CO)[C@H](O)[C@H]3O)c2n1,Potency,[1],inactive
same,activation,[2],0.75%
O=C(Cc1ccc(Cl)c(Cl)c1)OCCN1CCCC1,"activity change, negative = inhibition",[3],17.4% [at 38 µM]
same,"activity, negative = inhibition",[4],15.9% [at 38 µM]
same,outcome,[5],inactive
same,Potency,[6],inactive
same,outcome,[7],inactive
same,outcome,[8],inactive
same,Potency,[9],inactive
same,Potency,[10],inactive
same,Potency,[11],inactive
same,Potency,[1],inactive
same,Potency,[12],inactive
same,Potency,[13],inactive
same,Potency,[14],inactive
same,outcome,[15],inactive
same,activation,[2],1.06%
same,Potency,[16],inactive
CN=C(N)NCCCC(N)C(=O)O (stereo not given),Potency,[9],inactive
same,Potency,[10],inactive
same,Potency,[11],inactive
same,Potency,[1],inactive
same,Potency,[12],inactive
same,Potency,[13],inactive
same,Potency,[14],inactive
same,outcome,[15],inactive
same,Potency,[17],inactive
same,activation,[2],0.812%
same,Potency,[18],inactive
same,"activity, negative = inhibition",[19]; parasite line A,12.3%
same,"activity, negative = inhibition",[19]; parasite line B,12.2%
CN1C(=O)CCC1c1cccnc1 (stereo not given),Potency,[9],inactive
same,Potency,[10],inactive
same,Potency,[1],inactive
same,Potency,[12],inactive
same,Potency,[14],inactive
same,outcome,[15],inactive
same,Potency,[20],inactive
same,activation,[2],1.19%
same,Potency,[18],inactive
same,"activity, negative = inhibition",[19]; parasite line A,0.771%
same,"activity, negative = inhibition",[19]; parasite line B,4.61%
CC(=O)O[C@H]1C[C@@H]2CCC3C(CC[C@@]4(C)[C@H]3C[C@H]([N+]3(C)CCCCC3)[C@@H]4OC(C)=O)[C@@]2(C)C[C@@H]1[N+]1(C)CCCCC1 (stereo not given in full),Potency,[9],inactive
same,Potency,[10],inactive
same,Potency,[12],inactive
same,Potency,[14],inactive
same,outcome,[15],inactive
same,Potency,[20],inactive
same,Potency,[17],inactive
same,activation,[2],0.25%
same,Potency,[16],inactive
COc1c2c(nc3ccccc13)OC(C(C)(O)CO)C2 (stereo not given),Potency,[9],inactive
same,Potency,[10],inactive
same,Potency,[11],inactive
same,Potency,[1],inactive
same,Potency,[12],inactive
same,Potency,[13],inactive
same,Potency,[14],inactive
same,outcome,[15],inactive
same,activation,[2],0.812%
same,Potency,[16],inactive
C[C@]12CCC(=O)C=C1CC[C@@H]1C2[C@@H](O)C[C@@]2(C)[C@H]1CC[C@]2(O)C(=O)CO (stereo not given in full),Potency,[10],inactive
same,Potency,[11],inactive
same,Potency,[1],inactive
same,Potency,[12],inactive
same,Potency,[13],inactive
same,Potency,[14],inactive
same,outcome,[15],inactive
same,Potency,[20],inactive
same,activation,[2],1%
same,Potency,[18],inactive
same,Potency,[16],inactive
Nc1nc(Nc2ccccc2)nc2c1ncn2[C@@H]1O[C@H](CO)[C@H](O)[C@H]1O,outcome,[15],inactive
same,Potency,[17],inactive
same,activation,[2],0.938%
same,Potency,[16],inactive
O=C(O)CC[C@H](NC(=O)c1ccccc1C(=O)O)C(=O)O,Potency,[9],inactive
same,Potency,[10],inactive
same,Potency,[11],inactive
same,Potency,[1],inactive
same,Potency,[12],inactive
same,Potency,[13],inactive
same,Potency,[14],inactive
same,outcome,[15],inactive
same,activation,[2],0.188%
same,Potency,[16],inactive
OC[C@H]1O[C@@H](n2cnc3c(NCCc4ccccc4)ncnc32)[C@H](O)[C@H]1O,outcome,[5],inactive
same,Potency,[6],inactive
same,outcome,[7],inactive
same,outcome,[8],inactive
same,Potency,[9],inactive
same,Potency,[10],inactive
same,Potency,[11],inactive
same,Potency,[1],inactive
same,Potency,[12],inactive
same,Potency,[14],inactive
same,outcome,[15],inactive
same,Potency,[20],inactive
same,activation,[2],-0.5%
same,Potency,[16],inactive
CN(C)C1C(=O)C(C(N)=O)=C(O)[C@@]2(O)C(=O)C3=C(O)c4c(O)ccc(Cl)c4[C@@H](O)C3C[C@@H]12 (stereo not given in full),Potency,[11],794 nM (active)
same,Potency,[13],891 nM (active)
same,outcome,[15],inactive
same,activation,[2],1.62%
same,Potency,[16],inactive
